# Sampled rows, rich in hits. Any-hit rate of the full collection: about 5.9%.
# LANA-H2A inh = blockers of LANA interaction with H2A/H2B – biochemical, FP readout, HTS, primary screen; Protein LANA1 (Human herpesvirus 8 type P (isolate GK18)), Q9QR71; inhibition, % (test concentration not listed); actives 0.6% (n = 320,000); cell-free LANA-H2A/H2B peptide, fluorescence polarization; in the data active means inhibition mostly above about 10%, no sharp cut-off; inactive means mostly below about 6.7%
# Rtt109 HAT inh = inhibitors of C. albicans Rtt109/Vps75 HAT, primary screen, biochemical, ThioGlo CoA-SH fluorescence, plate reader. purified Rtt109/Vps75, 4 h. actives 0.16% (n = 330,000). Histone acetyltransferase RTT109 (Candida albicans (strain SC5314 / ATCC MYA-2876)), …. inhibition, % at 34.9 µM. AID 540336, 2011;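 active means inhibition of at least 50% in every replicate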
# Target sequence (Q5AAJ8 whole entry, looked up): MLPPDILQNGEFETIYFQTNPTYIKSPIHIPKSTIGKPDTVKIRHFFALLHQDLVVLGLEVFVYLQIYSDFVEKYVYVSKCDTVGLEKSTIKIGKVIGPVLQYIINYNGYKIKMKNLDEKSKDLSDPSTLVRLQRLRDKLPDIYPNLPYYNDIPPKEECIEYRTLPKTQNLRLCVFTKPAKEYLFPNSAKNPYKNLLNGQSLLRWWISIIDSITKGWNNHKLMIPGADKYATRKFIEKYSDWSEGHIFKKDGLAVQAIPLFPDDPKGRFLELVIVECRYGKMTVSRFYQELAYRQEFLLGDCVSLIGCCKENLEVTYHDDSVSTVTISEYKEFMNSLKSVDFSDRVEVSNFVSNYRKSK
# PRMT1 inh = PRMT1 methyltransferase inhibitors, primary screen, biochemical, fluorescence polarization; inhibition, % at 2.79 µM; AID 652257, 2013; recombinant PRMT1, activity-based probe fluorescence polarization; Protein arginine N-methyltransferase 1 (Homo sapiens), Q99873; actives 1.3% (n = 370,000);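 active means inhibition above about 21% made by adding two undisclosed values, limit read from the data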
# rCAG RNA binder = binders of r(CAG) RNA repeats, primary screen, biochemical, fluorescence | r(CAG) RNA repeat, TO-PRO-1 dye displacement fluorescence | inhibition, % at 3 µM | AID 651821, 2012 | actives 1.3% (n = 370,000);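 active means inhibition above the plate cutoff, the mean of all test compounds on that plate plus 3 SD, cut at about 35% in these data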;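 further: 0% = DMSO alone and 100% = 100 µM mitoxantrone as full dye displacement; higher means more dye released from RNA so lower well fluorescence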
# ABHD5 PLIN5 PPI = ABHD5-PLIN5 interaction inhibitors, primary screen, cell lysate, split luciferase complementation, luminescence | Perilipin-5 (Homo sapiens) + 1-acylglycerol-3-phosphate O-acyltransferase ABHD5 (Homo … | Split G. princeps luciferase complementation, 4 h | inhibition, % at 4 µM | actives 0.78% (n = 360,000) | AID 602281, 2012;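 active means inhibition above the mean inhibition across every tested compound plus 3 SD, cut at about 22% in these data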;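 further: 0% = DMSO only wells and the 100% control is not disclosed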
# ALR H2O2 inh = inhibitors of human ALR sulfhydryl oxidase, primary screen, biochemical, H2O2 detection, HRP-luminol luminescence, single point; inhibition, % (test concentration not listed); AID 485317, 2010; actives 3.8% (n = 290,000); purified ALR, DTT oxidation; FAD-linked sulfhydryl oxidase ALR (Homo sapiens), P55789;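 active means mean replicate inhibition above about 79%, with every replicate also reaching it, limit read from the data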
# Target sequence (P55789 whole entry, looked up): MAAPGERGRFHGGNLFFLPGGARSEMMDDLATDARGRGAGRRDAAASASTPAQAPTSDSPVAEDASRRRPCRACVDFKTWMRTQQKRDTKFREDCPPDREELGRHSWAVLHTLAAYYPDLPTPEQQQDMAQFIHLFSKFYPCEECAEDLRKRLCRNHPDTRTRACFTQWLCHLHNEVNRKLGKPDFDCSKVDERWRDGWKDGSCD
# Starred values were filed as active, the others as inactive; ? = inconclusive; · = no result shown.
SMILES,LANA-H2A inh,Rtt109 HAT inh,PRMT1 inh,rCAG RNA binder,ABHD5 PLIN5 PPI,ALR H2O2 inh
CCOC(=O)c1[nH]c(C)c(C(=O)Nc2ccc(C)c(C)c2)c1C,0,1,-4,-3,-3,17
CCC[C@H]1[C@@H](NC(=O)/C=C/c2ccccc2)CC[C@@]23CCCN2C(=O)CCC[C@@H]13,·,·,2,·,·,·
CCOC(=O)C1=C(CSc2nc3c(cc2C#N)CN(C)CC3)OC(N)=C(C#N)C1c1ccccc1 (stereo not given),2,-23,19,23,-6,·
COc1ccc(N(C)C(=O)c2cc3c(s2)-c2ccccc2OC3)c(OC)c1,18*,8,-5,-1,-2,-2
CN(C)c1ccc(CNC(=O)/C=C/[C@H]2O[C@@H](n3ccc(=O)[nH]c3=O)[C@H](O)[C@@H]2O)cc1,·,·,-1,2,-8,·
CCN(CC)c1ccc(Nc2cc3n(c(=O)n2)CCc2cc(OC)c(OC)cc2-3)cc1,1,-1,3,8,0,100*
O=C(NCC(c1ccccc1)c1ccccc1)[C@H](Cc1c[nH]c2ccccc12)NC1(C(=O)NC2CCCCC2)CCN(Cc2ccccc2)CC1,·,·,-5,·,·,·
COc1ccc(N2CCN(C(=O)CCN3C(=S)NC(C)(C)CC3C)CC2)cc1 (stereo not given),-1,0,2,-8,-3,88*
Cc1ccc(NC2Nc3cc(C)nn3S2)c(C)c1 (stereo not given),-3,5,13,1,-1,87*
CCN(CC)c1ccc(NC(=O)CSC(=O)c2ccccc2)cc1,-3,0,3,7,-14,99*
Cn1c(SCc2ccc(Br)cc2)nc2c(c1=O)SCC2,-3,8,-5,0,-1,98*
COCc1c(C(=O)NC2CCCCCC2)oc2ccccc12,3,-11,0,0,-2,89*
CC(=O)Nc1ccc(OCc2cccc([N+](=O)[O-])c2)cc1,1,58*,-2,2,0,-2
O=C(c1ccc(Cl)cc1Cl)N1CCC(C(=O)N2CCOCC2)CC1,0,1,2,-3,4,·
O=C(CN1C(=O)c2cccc3cccc1c23)Nc1ccccc1C(=O)NCc1ccco1,-1,-3,-1,-1,23*,-15
CC1(C)CC(=O)C2=C(C1)OC(N)=C(C#N)C2c1ccccc1 (stereo not given),4,-1,-2,1,3,6
COc1ccc(Cn2c(-c3ccc(OC)cc3)n[nH]c2=S)cc1,8,-3,-2,0,-7,95*
CC(C)c1ccc(NC2CCCN(C(=O)c3cscn3)C2)cc1 (stereo not given),-1,-3,-7,-3,-8,99*
CCCS(=O)(=O)NC(=O)C1(C)CCN(C(=O)c2ccc(C(F)(F)F)cc2)C1 (stereo not given),·,·,5,3,-1,·
COC(=O)[C@]12C[C@H](CC(=O)N3CCN(C(=O)C4CC4)CC3)C(=O)N(Cc3ccc(Cl)cc3Cl)C1=C[C@H](COCc1ccccc1)O[C@@H]2C,·,·,2,10,·,·
CCOC(=O)[C@]12CCCCC/C=C\1N(CCc1ccc(Cl)cc1)C(=O)[C@H]2CC(=O)NCC1CCCCC1,·,·,-2,2,·,·
NC(=O)c1ccsc1NC(=O)COC(=O)Cc1cccc2ccccc12,3,?,4,11,0,97*
O=C(CN1C(=O)C2CC=CCC2C1=O)NCc1ccc2c(c1)OCO2 (stereo not given),1,2,-3,3,0,3
CCC[C@H]1[C@@H](OC(=O)N2CCCC2)CC[C@@]23CCCN2C(=O)CCC[C@@H]13,·,·,-2,·,·,·
N#Cc1ccc(Nc2ccccc2)c(N)c1,7,-3,4,-1,0,98*
SMILES,LANA-H2A inh,Rtt109 HAT inh,PRMT1 inh,rCAG RNA binder,ABHD5 PLIN5 PPI,ALR H2O2 inh
Cn1c(SCC(=O)N=Nc2c(O)[nH]c3ccccc23)nc2ccccc21,-3,·,·,·,·,-15
O=C(COc1ccccc1/C=C\c1nc(O)c([N+](=O)[O-])c(=O)[nH]1)Nc1ccccc1,·,2,7,16,23*,·
Cc1ccc(NC(=O)OCCN2CCN(Cc3ccccc3)CCC2=O)cc1,-5,1,-2,-9,-3,92*
N#Cc1c(C(F)(F)F)cc(-c2ccc(Cl)cc2)[nH]c1=O,2,-2,1,37*,-8,7
COC(=O)c1cc(C2(c3c[nH]c4ccccc34)CCN(C(=O)OC(C)(C)C)CC2)n2ccccc12,·,·,-2,11,·,·
O=C(NNC(=S)Nc1ccc(Br)cc1)c1ccccc1Br,2,2,-2,28,-5,99*
O=C(/C=C/c1ccco1)NC(=S)Nc1ccc(N2CCCC2)cc1,-1,-6,25*,23,3,74
CC(=O)NC(c1cccc(F)c1)c1nc(-c2cccs2)cs1 (stereo not given),·,·,11,5,-5,·
COc1ccc(CNC(=O)c2[nH]c(C(F)(F)F)nc2-c2ccccc2)cc1OC,·,·,-6,3,-1,·
Cc1nc(N2CCN(C)CC2)c2cc(-c3ccccc3)sc2n1,-4,-1,2,-4,5,97*
COC[C@@H]1CCCN1c1cccc2c1S(=O)(=O)N(C1CC1)CC[C@@H](C)O2,·,·,6,11,·,·
CC(C)c1ccc(NC2CCCN(C(=O)c3cc(C(C)C)nc(N)n3)C2)cc1 (stereo not given),-5,1,0,-6,-4,97*
c1ccc(CNc2ccccn2)cc1,3,-2,4,-7,-2,2
CCC(=O)N1CCc2cc(S(=O)(=O)CCC(=O)Nc3ccc(F)c(F)c3)ccc21,1,8,3,1,-11,98*
Cc1cc(-c2nnc(SCC(=O)Nc3nccs3)o2)no1,0,-7,6,9,5,89*
Cc1ccc(N(CCC#N)C(=O)CSc2ccc3c(c2)OCCO3)cc1,0,8,7,-7,-4,99*
COc1nccnc1NS(=O)(=O)c1ccc(NC(=S)NC(=O)c2cccc(F)c2)cc1,3,-4,-2,14,-2,91*
Cc1cc2c(cc1C)-n1nnnc1C(N1CCN(c3ncccc3C#N)CC1)C(=O)N2 (stereo not given),·,·,0,4,-3,·
COc1cc(-c2nnc3sc(-c4ccco4)nn23)cc(OC)c1OC,5,0,6,3,-2,98*
CC(C)C(=O)N1CCC1(C)C(=O)NCc1cc(Cl)ccc1F (stereo not given),·,·,4,2,10,·
COc1ccc(CCNC(=O)c2cccn2C)cc1,30*,-3,2,0,1,-3
COc1ccc(-c2nc(CS(=O)CC(=O)NCc3ccc4c(c3)OCO4)c(C)o2)cc1OC (stereo not given),-3,5,-1,3,8,99*
Cc1ccc(-c2csc(C(O)c3cccc(Cl)c3)n2)cc1C (stereo not given),·,·,-1,4,-17,·

# Screening data deposited in PubChem BioAssay by several laboratories.
